Screening data from PubChem.
AT treatment = potential ataxia-telangiectasia treatments restoring KAP-1 phosphorylation; F2112 A-T fibroblasts, KAP-1 phosphorylation AlphaLISA; neocarzinostatin DNA damage 30 min before lysis; Potency, µM (titrated, usually from 57.5 µM), hits mostly activators; 320,000 compounds, 0.19% hits; note: nearly all actives have a fitted effect of over 45% in size
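hTERT-immortalized A-T patient fibroblasts (F2112), 500 cells/well in OPTI-MEM, 1% FBS, got compounds for 60 min, then NCS for 30 min at 37C. Lysates were then assayed for phospho-KAP-1 by AlphaLISA (anti-pKAP1 donor, anti-KAP1 acceptor beads), 6 hr at 25C.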
Tb PFK inh-1 = T. brucei PFK enzyme inhibition; 330,000 compounds, 0.17% hits; Potency, µM (titrated, usually from 57.5 µM), hits mostly inhibitors; O15648; T. brucei PFK, ADP-Glo luminescence; note: nearly all actives have a fitted effect of over 60% in size
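Luminescent ADP detection (ADP-Glo, two-step: ATP depletion then ADP-to-ATP conversion for luciferase) reported PFK activity after 45 min room-temperature reaction of 1.25 nM enzyme with 0.5 mM F6P and 0.1 mM ATP at pH 8.0.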
TCR act = T cell receptor activation; 330,000 tested, under 10 active; primary human leukocytes, anti-CD3, IL-2 HTRF, 48 h; Potency, µM (highest dose often 9.22 µM), usual class: activators
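Readout: HTRF IL-2, Eu-cryptate/d2 antibody pair, 320nm excitation, 665nm emission. Stimulus: a-CD3 beads, no co-stimulation. Cells: primary human leukocytes. Exposure: 48 hr with compound.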
Integrin act MD = activates integrin-mediated alleviation for muscular dystrophy; AID 624291; Potency, µM (doses to about 38.3 µM), hits mostly activators; 350,000 compounds, 0.064% hits; alpha7betagal myoblasts, beta-gal FDG fluorescence, 48 h; note: nearly all actives have a fitted effect of over 60% in size
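alpha7betagal+/- myoblasts (passage 13, 250/well) treated 48 h at 37C with compounds at 1:260 dilution of DMSO stock. Lysed, then beta-galactosidase activity read as FDG fluorescence (ex 480/em 540) after 30 min, with pre-read for autofluorescence.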
PKM2 activator = increases activity of human pyruvate kinase M2 | P14618 | purified PKM2, Kinase-Glo ATP luminescence, activation; response scale: 0% is enzyme alone, no compound | 260,000 compounds, 0.34% hits | Potency, µM (top dose mostly 57.5 µM), actives largely listed as activators; note: nearly all actives have a fitted effect of over 55% in size
Target sequence (P14618 whole entry, looked up): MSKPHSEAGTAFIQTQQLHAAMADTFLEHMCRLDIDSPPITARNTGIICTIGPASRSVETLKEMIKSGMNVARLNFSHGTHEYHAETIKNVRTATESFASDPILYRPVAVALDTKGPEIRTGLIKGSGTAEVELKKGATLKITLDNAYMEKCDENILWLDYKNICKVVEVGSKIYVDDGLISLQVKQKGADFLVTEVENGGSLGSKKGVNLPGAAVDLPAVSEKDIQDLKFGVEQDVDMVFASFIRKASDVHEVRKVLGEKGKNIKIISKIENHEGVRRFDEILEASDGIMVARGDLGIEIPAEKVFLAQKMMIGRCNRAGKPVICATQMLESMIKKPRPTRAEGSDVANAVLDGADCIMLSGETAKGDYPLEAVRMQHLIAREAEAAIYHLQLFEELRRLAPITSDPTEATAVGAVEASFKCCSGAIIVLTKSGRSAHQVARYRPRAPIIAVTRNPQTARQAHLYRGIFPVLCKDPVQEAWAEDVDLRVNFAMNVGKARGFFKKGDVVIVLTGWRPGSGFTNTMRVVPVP
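ATP formation by purified human PK-M2, quantified via coupled luciferase luminescence after 1 h at room temperature with 0.1 mM ADP and 0.5 mM PEP final.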
IL2 activator = activators of IL-2. 360,000 compounds, 0.065% hits. activation, % (series mostly up to about 46 µM). IL-2 activation reporter assay, cell-based qHTS; stimulated with anti-CD3/CD4/CD28 beads; in transgenic mouse T cells; in the data active = activation above about 50%; inconclusive = mostly about 30% to 49%
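Readout is EGFP and DsRed signal by fluorescent plate cytometry after 18 h at 37 degrees C. Transgenic mouse T cells (750/well) received compound for 60 min before bead stimulation (anti-CD3, anti-CD4, anti-CD28); memory T cells served as non-tolerant control.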
Tb PFK KinaseGlo = inhibits T. brucei PFK measured by ATP depletion. shares compounds with Tb PFK inh-1. Tb PFK enzyme, ATP depletion, Kinase-Glo Plus luminescence. Potency, µM (series often up to 57.5 µM). 1,100 compounds, 47% hits. AID 504636; calls by dose curve; note: nearly all actives have a fitted effect of over 60% in size
Tb PFK inh-2 = T. brucei PFK enzyme inhibition, hit validation; Potency, µM (titrated, usually from 57.5 µM), usual class: inhibitors; shares compounds with Tb PFK inh-1; purified T. brucei PFK, ADP-Glo luminescence, 45 min; AID 504637; 1,100 compounds, 41% hits; note: nearly all actives have a fitted effect of over 60% in size
Numbers stand for hits; 0 = inactive; ? = inconclusive; - = no result given. This is a sample that favours compounds with a hit; in the whole collection about 0.69% have one here. Unless noted, calls come from the whole dose curve; as a rule, active = well fitted curve in the direction sought with a large enough effect; inconclusive = small, poorly fitted or top-dose-only effect, or another doubt; inactive = no such curve, though single readings can be large; an effect the other way counts as inactive or inconclusive.

SMILES	AT treatment	Tb PFK inh-1	TCR act	Integrin act MD	PKM2 activator	IL2 activator	Tb PFK KinaseGlo	Tb PFK inh-2
CC(C)(C)OC(=O)N1CC(O)CC1C(=O)OCC(=O)c1ccc(-c2ccccc2)cc1 (stereo unspecified)	0	0	0	0	0	0	-	-
CCc1c(-c2ccccc2)nc2ccccc2c1C(=O)N1CCC2(CC1)OCCO2	0	0	0	0	-	0	-	-
C[C@](N)(Cc1ccc(O)c(O)c1)C(=O)O	0	?	0	-	0	0	?	?
Cc1ccc(NC(=O)Nc2ccc(S(N)(=O)=O)cc2)cc1	0	21.3µM	0	0	0	0	13.5µM	?
COc1ccccc1CNCC(=O)Nc1cc(S(=O)(=O)N2CCCCC2)ccc1C	?	0	0	0	-	0	-	-
COc1ccc(-c2cc(C(=O)N3CCC4(CC3)OCCO4)c3ccccc3n2)cc1	0	0	0	0	-	0	-	-
O=S(=O)(O)c1cc(OS(=O)(=O)c2ccccc2)cc2ccccc12	0	24µM	0	0	0	0	?	?
CNCCc1ccc(O)c(O)c1	-	-	0	-	-	0	-	-
CC(=O)Nc1ccc(Cc2nc3ccccc3[nH]2)cc1	0	0	0	0	0	0	-	-
NC(Cc1cc(O)c(O)cc1O)C(=O)O (stereo unspecified)	0	0.849µM	-	-	-	-	-	-
O=C1NS(=O)c2cc([N+](=O)[O-])cc([N+](=O)[O-])c21 (stereo unspecified)	0	0	0	?	0	0	-	-
CCCCCN1C(=O)c2ccccc2[C@@]2(C(=O)OCC)Cc3cc(OC)ccc3[C@@H]12	-	-	-	-	-	0	-	-
CC(=O)c1ccc(S(=O)(=O)N2CCN(CC(=O)Nc3ccc(Cl)c([N+](=O)[O-])c3)CC2)cc1	0	13.5µM	0	0	-	0	?	?
CN1CCCN(C(=O)COc2ccc(Br)cc2)CC1	0	0	0	0	0	0	-	-
CC1CCC(NC(=O)CNC(=S)N2CC3CC(C2)c2cccc(=O)n2C3)CC1 (stereo unspecified)	0	0	0	0	-	0	-	-
O=C1NCN(c2ccccc2)C12CCN(C(c1ccccc1OC(F)(F)F)c1nnnn1C1CCCC1)CC2 (stereo unspecified)	-	-	-	-	-	0	-	-
Cc1ccnc(NS(=O)(=O)c2ccc(NC(=O)Cc3ccc(Cl)cc3)cc2)n1	0	26.9µM	0	0	-	0	15.1µM	?
Oc1ccc(C2CNCc3sccc32)cc1O (stereo unspecified)	0	?	0	-	-	0	?	?
O=P(c1ccccc1)(c1ccccc1)N1CC2(CC2)CC(O)(c2ccccc2)C1 (stereo unspecified)	-	-	-	-	0	-	-	-
CC(C)N(Cc1ccco1)/N=C/c1c(O)n(Cc2ccccc2)c(=O)[nH]c1=O	39.8µM	0	0	0	0	0	-	-
O=C(Nc1ccc2ccccc2c1)c1ccccc1O	0	?	0	0	-	0	0	?
O=c1[nH]c2ccccc2n1C1CCN(Cc2ccc(-c3nc4ccc(F)cc4nc3-c3ccccc3)cc2)CC1	-	-	-	-	-	0	-	-
O=c1c2cc(F)ccc2sn1-c1ccc(F)cc1	0	7.6µM	0	0	-	0	?	?
Cc1cccc(NC(=O)CSc2ccc(-c3ccco3)nn2)c1	0	0	0	0	?	0	-	-
CCOP(=O)(CCP(=O)(OCC)OCC)OCC.C[CH2][Sn]([Cl])([Cl])[CH2]C	-	-	0	0	-	0	-	-
SMILES	AT treatment	Tb PFK inh-1	TCR act	Integrin act MD	PKM2 activator	IL2 activator	Tb PFK KinaseGlo	Tb PFK inh-2
C[C@]12CCC3C(CC[C@H]4C[C@H](O)[C@H](O)C[C@]34C)C1CC[C@@H]2O (stereo partly specified)	-	-	0	0	-	0	-	-
NS(=O)(=O)c1ccc(NC(=O)Nc2cccc(Cl)c2)cc1	0	23.9µM	0	0	0	0	?	?
CC(=O)NC1=NN(C(C)=O)C(C)(c2ccccc2)S1 (stereo unspecified)	0	?	0	0	0	0	0	0
O=C(CCc1ccccc1)NNC(=O)c1ccc(NC(=O)c2ccccc2)cc1	0	?	0	0	0	0	?	?
FCCN(CCF)c1cccc(Cl)c1	0	19µM	0	0	0	0	8.49µM	23.9µM
O=C(CCl)Nc1nccs1	0	0	0	0	0	0	-	-
CSc1ccc(C(=O)C2CCCN(C)C2)cc1 (stereo unspecified)	0	0	0	0	0	0	-	-
Cc1cc(-c2cc(C)c(N)c(C)c2)cc(C)c1N	-	-	0	-	-	0	-	-
c1cncc(CNCCc2ccc3c(c2)OCO3)c1	0	0	0	?	0	0	-	-
Cc1ccc(S(=O)(=O)N2CCOCC2)cc1C(=O)OCC(=O)Nc1ccc2[nH]c(=O)[nH]c2c1	0	?	0	0	-	0	?	?
CCC(c1ccc(C)cc1)N1C(=O)C2C3CCC(O3)C2C1=O (stereo unspecified)	0	0	0	0	-	0	-	-
O=C(NCP(=O)(Oc1ccccc1)Oc1ccccc1)OCc1ccccc1	-	-	-	-	-	0	-	-
CC1=NNC(=O)C1Br (stereo unspecified)	-	-	0	0	-	0	-	-
Nc1c(Br)cc2c3c(cccc13)-c1ccccc1-2	-	-	0	0	-	81.8	-	-
Oc1ccc(/C=N/N=C/c2ccc(O)c(O)c2)cc1O	0	2.7µM	0	0	0	0	?	?
CC(=O)OC1C(=O)OCC23CCC4(C)OC4C2OC2CC(OC(=O)C=CC=CC(=O)OCCC1C)C3(C)C21CO1 (stereo unspecified)	-	-	0	?	-	0	-	-
O=C1c2c([N+](=O)[O-])cc([N+](=O)[O-])cc2S(=O)N1Cc1ccccc1 (stereo unspecified)	0	27µM	-	?	0	0	0	0
COc1ccc(-n2c(SC)nc3ccccc3c2=O)cc1	0	0	0	0	0	0	-	-
O=C(NCCc1ccccc1)c1ccc2nccnc2c1	0	0	0	?	0	0	-	-
Cc1cc(OC(F)F)ccc1NC(=O)Nc1ccc([N+](=O)[O-])cc1	0	?	0	0	0	0	?	?
CC1C2Cc3ccc(O)cc3[C@]1(C)CCN2CCc1ccccc1 (stereo partly specified)	0	0	0	-	-	0	-	-
COC(=O)[C@@]1(Cc2ccccc2)[C@H]2c3cc(C(=O)N(C)C)n(C)c3C[C@H]2CN1C(=O)c1ccccc1	-	-	-	-	0	-	-	-
CC(c1cccs1)N(Cc1ccco1)C(=O)Nc1ccc(Cl)c(Cl)c1 (stereo unspecified)	-	?	0	0	0	0	0	0
Clc1cccc(CN2C3=NCCCN3c3ccccc32)c1	0	?	0	0	-	0	?	?
